Results from PubChem BioAssay (EPA / NIEHS).
Records with an inconclusive call do not appear. Activity calls are given as the source filed them. How the source made its calls, unless noted: active means hit-call score of the fitted dose curve at least 0.9, where 1 is the maximum; inactive means score below 0.9.

Tests used:
[1] = CCTE_Shafer_MEA_dev_per_network_spike_spike_number_mean: CCTE's Neural Network Formation Assay for Mean Number of Spikes in a Network Spike, Shafer Lab (AID 2284053)
In short: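 Continuous twelve-day exposure of developing rat cortical networks grown over 16 microelectrodes per well; spontaneous firing is captured at four time points, and the per-network-spike spike number is integrated over development by trapezoidal AUC.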

[2] = CCTE_Shafer_MEA_dev_per_network_spike_spike_percent: CCTE's Neural Network Formation Assay for Percent of Spikes in a Network Spike, Shafer Lab (AID 2284054)
In short: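 Developing networks of rat cortical neurons are dosed at day 0 and recorded extracellularly four times up to day 12. The endpoint is the area under the curve of percent spikes in network spikes, fitted in the negative direction relative to DMSO.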

[3] = CCTE_Shafer_MEA_acute_AB: CCTE's Alamar Blue Assay for Cytotoxicity in the Neural Acute Assay, Shafer Lab (AID 2284069; active means hit-call score of the fitted dose curve at least 0.9, where 1 is the maximum;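 further: active compounds lower the viability signal compared with DMSO wells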)
In short: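 Metabolic activity in chemically exposed rat cortical neurons (MEA cultures, day 13/15 post-plating) measured via CellTiter Blue resazurin reduction, 544/590 nm fluorescence; fitted relative to DMSO, with signal loss indicating reduced viability.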

[4] = CCTE_Shafer_MEA_dev_AB: CCTE's Alamar Blue Assay for Cytotoxicity in the Neural Network Formation Assay, Shafer Lab (AID 2284083; active means hit-call score of the fitted dose curve at least 0.9, where 1 is the maximum;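 further: twelve days of exposure from plating with re-dosing on DIV 5 and 9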)
In short: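 Fluorescent resazurin reduction serves as the viability read-out, with DMSO as negative control and baseline. Cells were primary rat cortical neurons grown on MEA plates and dosed from day 0 to day 12, treatment renewed on DIV 5 and 9.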

[5] = CCTE_Shafer_MEA_acute_LDH: CCTE's Lactate Dehydrogenase Assay for Cytotoxicity in the Neural Acute Assay, Shafer Lab (AID 2284086; active means hit-call score of the fitted dose curve at least 0.9, where 1 is the maximum;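 further: active means LDH release rises above DMSO vehicle level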)
In short: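 LDH released during 40 min compound exposure of primary rat cortical cultures, quantified by absorbance at 490 nm in collected medium. Fitting direction positive versus DMSO vehicle.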

[6] = CCTE_Shafer_MEA_dev_mutual_information_norm: CCTE's Neural Network Formation Assay for Mutual Information Normalization, Shafer Lab (AID 2284091);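 on AC50: mutual information between electrodes summarised as area under curve across four recording days; potency is for a decrease in mutual information relative to DMSO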
In short: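 Exposure of primary rat cortical neurons began at plating and ran to DIV 12, with full media and treatment renewal after DIV 5 and 9 recordings. Mutual information AUC (DIV 5–12) was analysed for loss versus DMSO.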

[7] = CCTE_Shafer_MEA_dev_correlation_coefficient_mean: CCTE's Neural Network Formation Assay for Mean Correlation Coefficient, Shafer Lab (AID 2284093);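 on AC50: well mean pairwise spike train correlation integrated as AUC over recording days 5 to 12; potency fitted for loss of correlation relative to DMSO vehicle wells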
In short: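 Read-out: well-mean correlation coefficient of spike trains between electrode pairs, collapsed over four recording days as trapezoidal area-under-the-curve. Developing rat cortical neuron networks grown on MEAs received test chemical continuously from plating.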

[8] = CCTE_Mundy_HCI_Cortical_Synap_Neur_Matur_NeuriteSpotCountPerNeuriteLength: CCTE's Synaptogenesis and Neurite Maturation Assay in rat cortical cells for Neurite Spot Count per Neurite Length, Mundy Lab (AID 2284210)
In short: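 Neurite-associated synapse density (synaptophysin puncta per unit neurite length) is measured by fluorescence high-content imaging in rat cortical cultures treated from DIV 7 and fixed at DIV 12, with DMSO as negative control.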

[9] = CCTE_Mundy_HCI_Cortical_Synap_Neur_Matur_BPCount: CCTE's Synaptogenesis and Neurite Maturation Assay in rat cortical cells for Branch Point Count, Mundy Lab (AID 2284211)
In short: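 HCI read-out of branch points from MAP2/synaptophysin/Hoechst immunofluorescence; rat cortical cultures, AraC DIV 5, dosing DIV 7, fixed DIV 12; fit in positive direction vs DMSO baseline.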

[10] = CCTE_Mundy_HCI_Cortical_NOG_NeuriteCount: CCTE's Neurite Outgrowth Assay in rat cortical cells for Neurite Count, Mundy Lab (AID 2284212);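 further: cells fixed about two days after chemical exposure began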
In short: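 Rat cortical primary cells; compound added 2 h post-plating, 1/10 dilution of working solution. Anti-betaIII-tubulin/AF488 ICC; ArrayScan neurite count vs DMSO.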

[11] = CCTE_Mundy_HCI_Cortical_NOG_NeuriteLength: CCTE's Neurite Outgrowth Assay in rat cortical cells for Neurite Length, Mundy Lab (AID 2284213)
In short: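 First, rat primary cortical cells were plated and, 2 h later, given test chemical as a 1/10 dilution. Finally, βIII-tubulin immunostaining enabled automated imaging of neurite length.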

[12] = CCTE_Mundy_HCI_Cortical_Synap_Neur_Matur_NeuriteLength: CCTE's Synaptogenesis and Neurite Maturation Assay in rat cortical cells for Neurite Length, Mundy Lab (AID 2284214)
In short: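 Neurite length quantified by automated high-content imaging of MAP2, synaptophysin and Hoechst staining. Rat cortical cells received chemical from DIV 7 to DIV 12 […], glial growth arrested by AraC at DIV 5; DMSO baseline.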

[13] = CCTE_Mundy_HCI_Cortical_Synap_Neur_Matur_NeuriteSpotCountPerNeuron: CCTE's Synaptogenesis and Neurite Maturation Assay in rat cortical cells for Neurite Spot Count per Neuron Count, Mundy Lab (AID 2284215)
In short: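 Rat primary cortical cells received AraC at DIV 5, then chemicals with a media change at DIV 7, and were fixed at DIV 12. Synaptophysin puncta on MAP2-stained neurites per neuron were counted by high-content imaging, fitted relative to DMSO.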

[14] = CCTE_Mundy_HCI_Cortical_Synap_Neur_Matur_SynapseCount: CCTE's Synaptogenesis and Neurite Maturation Assay in rat cortical cells for Synapse Count, Mundy Lab (AID 2284218)
In short: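 High-content imaging of synaptophysin puncta per MAP2-positive neuron (Hoechst nuclei) in rat cortical cells exposed DIV 7–12 after glial arrest with AraC at DIV 5; decrease relative to DMSO scored.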

[15] = CCTE_Shafer_MEA_dev_LDH: CCTE's Lactate Dehydrogenase Assay for Cytotoxicity in the Neural Network Formation Assay, Shafer Lab (AID 2284068; active means hit-call score of the fitted dose curve at least 0.9, where 1 is the maximum;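 further: exposure for twelve days from plating with re-dosing on DIV 5 and 9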)
In short: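 Cytotoxicity companion to network-formation recordings: rat cortical neurons received compound over 12 days of development, re-dosed at DIV 5 and 9 feeds. Viability was inferred from LDH enzyme activity relative to DMSO.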

DIO3 (gene 1735) = experiment: CCTE_GLTED_hDIO3: CCTE's human Deiodinase 3 (DIO3) Inhibition Assay, Great Lakes Toxicology and Ecology Division (GLTED) Lab (AID 2284055; active means hit-call score of the fitted dose curve at least 0.9, where 1 is the maximum;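 further: potency is for inhibition seen as loss of released iodide signal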)
In short: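 Inhibition is read as reduced iodide release, measured spectrophotometrically by the Sandell-Kolthoff cerium/arsenic reaction. Adenovirus-expressed human DIO3 enzyme is exposed to chemical for 3 h, n=3 plates. Iodinated chemicals, nitrite, iron or thiocyanate may interfere.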

[16] = IUF_NPC1b_proliferation_BrdU_72hr: Leibniz Research Institute for Environmental Medicine (IUF) 72-hour Neural Progenitor Cell Bromodeoxyuridine (BrdU) Proliferation Assay (NPC1b) (AID 2284207)
In short: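 Neural progenitor spheres of human fetal origin are treated for three days; BrdU added for the last 16 h is quantified by luminescence ELISA, with DMSO as baseline and EGF/FGF omission as positive control.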

[17] = IUF_NPC1a_proliferation_area_72hr: Leibniz Research Institute for Environmental Medicine (IUF) 72-hour Neural Progenitor Cell Proliferation Area Assay (NPC1a) (AID 2284208)
In short: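 Read-out: increase in sphere area over 72 h by automated phase-contrast imaging, fitted in positive direction versus DMSO baseline. One hNPC sphere (0.25-0.35 mm) per well in EGF/FGF medium; growth-factor withdrawal served as positive control.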

[18] = IUF_NPC1_viability_72hr: Viability Assessment at 72 hours in the Leibniz Research Institute for Environmental Medicine (IUF) Neural Progenitor Cell Proliferation Assay (NPC1) (AID 2284209)
In short: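 Viability was measured by resazurin-to-resorufin fluorescence (alamar blue) after 72 h of continuous exposure without compound renewal. Each well held one hNPC sphere (gestational week 16-19 fetal cortex, 0.25-0.35 mm) cultured in EGF/FGF proliferation medium at 37C and pH 7.2-7.6.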

Measured: AC50

CC[C@H]1OC(=O)[C@H](C)[C@@H](O[C@H]2C[C@@](C)(OC)[C@@H](O)[C@H](C)O2)[C@H](C)[C@@H](O[C@@H]2O[C@H](C)C[C@H](N(C)C)[C@H]2O)[C@](C)(O)C[C@@H](C)C(=O)[C@H](C)[C@@H](O)[C@]1(C)O
inactive: [1] | [2] | [3] | [4] | [5] | [6] | [7] | [8] | [9] | [10] | [11] | [12] | [13] | [14]

Cc1[nH]cnc1C[C@H]1CCc2c(C)c3ccccc3n2C1=O
inactive: [3] | [5]

CCCCC(CC)COC(=O)CCCCCCCCC(=O)OCC(CC)CCCC (configuration not stated)
inactive: [3] | [5]

CCCN(C1CCN(C(=O)C2CCNCC2)CC1)[C@@H]1CCc2ccc(OC)cc2C1
inactive: [3] | [5]

Nc1nc2ncc(CNc3ccc(C(=O)N[C@@H](CCC(=O)O)C(=O)O)cc3)nc2c(=O)[nH]1
inactive: [1] | [2] | [15] | [6] | [7]

CC(C)=CCCC(C)=CC=O
inactive: [3] | [5]
active: DIO3 (gene 1735) 31.3 µM

CC[C@H]1CC[C@H](NCc2cc3c(cc2OC)[C@H]2C[C@H]2C(=O)N3C)[C@H](c2ccccc2)N1
inactive: [3] | [5]

O=P(OC(CCl)CCl)(OC(CCl)CCl)OC(CCl)CCl
inactive: [1] | [2] | [15] | [3] | [4] | [5] | [6] | [7] | [16] | [17] | [18] | [8] | [10] | [11] | [12]
active: [9] 6.93 µM | [13] 2.98 µM | [14] 2.98 µM

CNCc1ccc(NC(=O)c2c[nH]c3c2C(=O)CCC3)cc1
active: [1] 2.49 µM | [15] 865 nM | [6] 755 nM
inactive: [2] | [4] | [7]

COc1ccc(-n2nc(C(F)F)cc2-c2ccc(S(C)=O)cc2)cc1 (configuration not stated)
inactive: [1] | [2] | [4] | [6] | [7]
active: [15] 603 nM

CC[C@H](C)C(=O)O[C@H]1C[C@@H](C)C=C2C=C[C@H](C)[C@H](CC[C@@H]3C[C@@H](O)CC(=O)O3)[C@H]21
active: [1] 2.22 µM | [2] 1.77 µM | DIO3 (gene 1735) 100 µM | [15] 956 nM | [4] 10 µM | [7] 16.9 nM
inactive: [6]
